Counter-ions that a name gives are not always drawn. ± gives the standard error. Among all 1,300 compounds or so, about 130 (10%) showed an effect of 50% or more. Only a selection was taken, and strong results are over-represented in it overall.
Test system: Trichoderma virens ATCC 9645
Assay: growth yield (OD600) with compound + IPBC relative to untreated control; higher = less growth inhibition
Settings: compound concentration: 100 uM, IPBC concentration: 200 ng/ml
How it was run: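 Library compounds (100 μM final), with or without a co-applied biocide (200 ng ml^−1), were added to 100 μl aliquots of Trichoderma virens ATCC 9645 spores at 15,000 spores ml^−1 in potato dextrose broth. Cultures were grown at 30 °C in 96-well plates, and OD600 was measured at 40 h and 72 h. Each growth value is a mean of duplicate screens, expressed relative to the control with neither agent.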

Question: How did the growth yield (40 h) turn out when `CC1(C)O[C@@H]2C[C@H]3[C@@H]4CCC5=CC(=O)CC[C@]5(C)[C@@]4(F)[C@@H](O)C[C@]3(C)[C@]2(C(=O)CCl)O1` [Halcinonide] + CCCCNC(=O)OCC#CI [3-iodo-2-propynyl butylcarbamate (IPBC)] was run?
Answer: 86.9 ± 1.1%

Question: And the growth yield (72 h)?
Answer: 91.77 ± 0.1%

Question: What does the source list for `COc1ccc2c(c1)c(CC(=O)OCC(=O)O)c(C)n2C(=O)c1ccc(Cl)cc1` [Acemetacin] + CCCCNC(=O)OCC#CI [3-iodo-2-propynyl butylcarbamate (IPBC)]?
Answer: growth yield (40 h): 74.18 ± 0.16%; growth yield (72 h): 84.11 ± 0.21%

Question: For `Cc1cccc(N(C)C(=S)Oc2ccc3ccccc3c2)c1` [Tolnaftate] + CCCCNC(=O)OCC#CI [3-iodo-2-propynyl butylcarbamate (IPBC)], which growth yield (40 h) is on record?
Answer: 0%

Question: What about the growth yield (72 h) of the same molecule?
Answer: 35.9 ± 0.84%

Question: Which results are given for `COc1cnc(NS(=O)(=O)c2ccc(N)cc2)nc1` [Sulfameter] + CCCCNC(=O)OCC#CI [3-iodo-2-propynyl butylcarbamate (IPBC)]?
Answer: growth yield (40 h): 101 ± 7.5%; growth yield (72 h): 101 ± 3.5%

Question: `OCCN(CCO)c1nc(N2CCCCC2)c2nc(N(CCO)CCO)nc(N3CCCCC3)c2n1` [Dipyridamole] + CCCCNC(=O)OCC#CI [3-iodo-2-propynyl butylcarbamate (IPBC)] was tested. Which growth yield (40 h) did it give?
Answer: 44.5 ± 1.6%

Question: What about the growth yield (72 h) of the same molecule?
Answer: 57.37 ± 0.52%

Question: `c1ccc2c(c1)Nc1ccccc1S2` [Phenothiazine] + CCCCNC(=O)OCC#CI [3-iodo-2-propynyl butylcarbamate (IPBC)] was tested. Which growth yield (40 h) did it give?
Answer: 34.8 ± 2.7%

Question: And the growth yield (72 h)?
Answer: 51.3 ± 1.6%

Question: With `N=C(N)N1CCc2ccccc2C1` [Debrisoquin sulfate] + CCCCNC(=O)OCC#CI [3-iodo-2-propynyl butylcarbamate (IPBC)] as the molecule, how does the growth yield (40 h) read?
Answer: 92.3 ± 15%

Question: And the growth yield (72 h)?
Answer: 96.9 ± 8%

Question: Which results are given for `COc1ccc2cc([C@H](C)C(=O)O)ccc2c1` [(S)-Naproxen] + CCCCNC(=O)OCC#CI [3-iodo-2-propynyl butylcarbamate (IPBC)]?
Answer: growth yield (40 h): 61.3 ± 1.9%; growth yield (72 h): 78.6 ± 1.1%

Question: With `CC(C)(C)C(=O)OCOC(=O)[C@@H]1N2C(=O)[C@@H](NC(=O)[C@H](N)c3ccccc3)[C@H]2SC1(C)C` [Pivampicillin] + CCCCNC(=O)OCC#CI [3-iodo-2-propynyl butylcarbamate (IPBC)] as the molecule, how does the growth yield (40 h) read?
Answer: 125 ± 1.3%

Question: And the growth yield (72 h)?
Answer: 119.9 ± 0.73%

Question: Which growth yield (40 h) does the source give for `CN(C)c1ccc(O)c2c1C[C@H]1C[C@H]3[C@H](N(C)C)C(O)=C(C(N)=O)C(=O)[C@@]3(O)C(O)=C1C2=O` [Minocycline hydrochloride] + CCCCNC(=O)OCC#CI [3-iodo-2-propynyl butylcarbamate (IPBC)] here?
Answer: 58.1 ± 2.2%

Question: What about the growth yield (72 h) of the same molecule?
Answer: 84.6 ± 4.7%

Question: For `CC(=O)OCC(=O)[C@H]1CC[C@H]2[C@@H]3CC[C@H]4C[C@H](O)CC[C@]4(C)[C@H]3C(=O)C[C@]12C` [Alfadolone acetate] + CCCCNC(=O)OCC#CI [3-iodo-2-propynyl butylcarbamate (IPBC)], which growth yield (40 h) is on record?
Answer: 90.1 ± 8.4%

Question: And the growth yield (72 h)?
Answer: 95.4 ± 2.9%

Question: With `CN[C@H](CC(C)C)C(=O)N[C@H]1C(=O)N[C@@H](CC(N)=O)C(=O)N[C@H]2C(=O)N[C@H]3C(=O)N[C@H](C(=O)N[C@H](C(=O)O)c4cc(O)cc(O)c4-c4cc3ccc4O)[C@H](O)c3ccc(c(Cl)c3)Oc3cc2cc(c3O[C@@H]2O[C@H](CO)[C@@H](O)[C@H](O)[C@H]2O[C@H]2C[C@](C)(N)[C@H](O)[C@H](C)O2)Oc2ccc(cc2Cl)[C@H]1O` [Vancomycin hydrochloride] + CCCCNC(=O)OCC#CI [3-iodo-2-propynyl butylcarbamate (IPBC)] as the molecule, how does the growth yield (40 h) read?
Answer: 84.2 ± 0.95%

Question: And the growth yield (72 h)?
Answer: 98.27 ± 0.52%

Question: How did the growth yield (40 h) turn out when `COc1ccc2cc([C@@H](C)C(=O)O)ccc2c1` [(R) -Naproxen sodium salt] + CCCCNC(=O)OCC#CI [3-iodo-2-propynyl butylcarbamate (IPBC)] was run?
Answer: 67.7 ± 2.2%

Question: And the growth yield (72 h)?
Answer: 81.5 ± 3.5%

Question: `Nc1nc2c(ncn2COCCO)c(=O)[nH]1` [Acyclovir] + CCCCNC(=O)OCC#CI [3-iodo-2-propynyl butylcarbamate (IPBC)] was tested. Which growth yield (40 h) did it give?
Answer: 100 ± 3.5%

Question: And the growth yield (72 h)?
Answer: 101 ± 3.5%

Question: With `CCCCCCC[N+](CC)(CC)CCCCc1ccc(Cl)cc1` [Clofilium tosylate] + CCCCNC(=O)OCC#CI [3-iodo-2-propynyl butylcarbamate (IPBC)] as the molecule, how does the growth yield (40 h) read?
Answer: 13.5 ± 5.9%

Question: And the growth yield (72 h)?
Answer: 74.46 ± 0.42%

Question: Which results are given for `N=C(N)NS(=O)(=O)c1ccc(N)cc1` [Sulfaguanidine] + CCCCNC(=O)OCC#CI [3-iodo-2-propynyl butylcarbamate (IPBC)]?
Answer: growth yield (40 h): 89.6 ± 2.5%; growth yield (72 h): 92.4 ± 2.6%

Question: `Nc1nc2n[nH]nc2c(=O)[nH]1` [Azaguanine-8] + CCCCNC(=O)OCC#CI [3-iodo-2-propynyl butylcarbamate (IPBC)] was tested. Which growth yield (40 h) did it give?
Answer: 7.47 ± 1.1%

Question: And the growth yield (72 h)?
Answer: 12.2 ± 0.21%

Question: How did the growth yield (40 h) turn out when `CC[C@H]1OC(=O)[C@H](C)[C@@H](O[C@H]2C[C@@](C)(OC)[C@@H](O)[C@H](C)O2)[C@H](C)[C@@H](O[C@@H]2O[C@H](C)C[C@H](N(C)C)[C@H]2O)[C@](C)(O)C[C@@H](C)[C@@H]2N[C@@H](COCCOC)O[C@H]([C@H]2C)[C@]1(C)O` [Dirithromycin] + CCCCNC(=O)OCC#CI [3-iodo-2-propynyl butylcarbamate (IPBC)] was run?
Answer: 89 ± 9.5%

Question: And the growth yield (72 h)?
Answer: 94.9 ± 6.4%

Question: Which results are given for `C/C(=C\C(=O)OCCCCCCCCC(=O)O)C[C@@H]1OC[C@H](C[C@@H]2O[C@H]2[C@@H](C)[C@H](C)O)[C@@H](O)[C@H]1O` [Mupirocin] + CCCCNC(=O)OCC#CI [3-iodo-2-propynyl butylcarbamate (IPBC)]?
Answer: growth yield (40 h): 6.51 ± 1.4%; growth yield (72 h): 43.4 ± 5.7%

Question: What does the source list for `COc1ccc2cc(CCC(C)=O)ccc2c1` [Nabumetone] + CCCCNC(=O)OCC#CI [3-iodo-2-propynyl butylcarbamate (IPBC)]?
Answer: growth yield (40 h): 39.7 ± 1.6%; growth yield (72 h): 67.1 ± 1.5%

Question: For `CC(C)(C#N)c1cc(Cn2cncn2)cc(C(C)(C)C#N)c1` [Anastrozole] + CCCCNC(=O)OCC#CI [3-iodo-2-propynyl butylcarbamate (IPBC)], which growth yield (40 h) is on record?
Answer: 105 ± 3.8%

Question: And the growth yield (72 h)?
Answer: 98.9 ± 2.2%

Question: How did the growth yield (40 h) turn out when `NS(=O)(=O)c1cc(C(=O)O)cc(N2CCCC2)c1Oc1ccccc1` [Piretanide] + CCCCNC(=O)OCC#CI [3-iodo-2-propynyl butylcarbamate (IPBC)] was run?
Answer: 98.3 ± 13%

Question: And the growth yield (72 h)?
Answer: 101 ± 6.5%

Question: Which growth yield (40 h) does the source give for `CC(=O)Oc1ccc(C(c2ccc(OC(C)=O)cc2)c2ccccn2)cc1` [Bisacodyl] + CCCCNC(=O)OCC#CI [3-iodo-2-propynyl butylcarbamate (IPBC)] here?
Answer: 76.2 ± 2.2%

Question: And the growth yield (72 h)?
Answer: 86.8 ± 2.1%

Question: Which growth yield (40 h) does the source give for `Nc1nc2c(ncn2COC(CO)CO)c(=O)[nH]1` [Ganciclovir] + CCCCNC(=O)OCC#CI [3-iodo-2-propynyl butylcarbamate (IPBC)] here?
Answer: 99.9 ± 16%

Question: And the growth yield (72 h)?
Answer: 98.1 ± 10%

Question: Which results are given for `O=C1CCc2ccc(OCCCCN3CCN(c4cccc(Cl)c4Cl)CC3)cc2N1` [Aripiprazole] + CCCCNC(=O)OCC#CI [3-iodo-2-propynyl butylcarbamate (IPBC)]?
Answer: growth yield (40 h): 81.8 ± 2.1%; growth yield (72 h): 94.2 ± 1.5%

Question: Which results are given for `COc1ccc(OC)c(C(O)C(C)N)c1` (centres undefined) [Methoxamine hydrochloride] + CCCCNC(=O)OCC#CI [3-iodo-2-propynyl butylcarbamate (IPBC)]?
Answer: growth yield (40 h): 87.4 ± 7.3%; growth yield (72 h): 92.4 ± 5.3%

Question: For `N[C@@H]1C[C@H]1c1ccccc1` [Tranylcypromine hydrochloride] + CCCCNC(=O)OCC#CI [3-iodo-2-propynyl butylcarbamate (IPBC)], which growth yield (40 h) is on record?
Answer: 99.6 ± 1.8%

Question: And the growth yield (72 h)?
Answer: 104 ± 3.7%

Question: Which growth yield (40 h) does the source give for `C#C[C@]1(O)CC[C@H]2[C@@H]3CCC4=CC(=O)CC[C@@H]4[C@H]3CC[C@@]21C` [Norethindrone] + CCCCNC(=O)OCC#CI [3-iodo-2-propynyl butylcarbamate (IPBC)] here?
Answer: 55.1 ± 1.4%

Question: And the growth yield (72 h)?
Answer: 83.06 ± 0.63%

Question: For `C#C[C@]1(OC(C)=O)CC[C@H]2[C@@H]3CCC4=C[C@@H](OC(C)=O)CC[C@@H]4[C@H]3CC[C@@]21C` [Ethynodiol diacetate] + CCCCNC(=O)OCC#CI [3-iodo-2-propynyl butylcarbamate (IPBC)], which growth yield (40 h) is on record?
Answer: 80.21 ± 0.16%

Question: What about the growth yield (72 h) of the same molecule?
Answer: 92 ± 1.8%

Question: How did the growth yield (40 h) turn out when `CCCCCOC(=O)Nc1nc(=O)n([C@@H]2O[C@H](C)[C@@H](O)[C@H]2O)cc1F` [Capecitabine] + CCCCNC(=O)OCC#CI [3-iodo-2-propynyl butylcarbamate (IPBC)] was run?
Answer: 99.28 ± 0.48%

Question: And the growth yield (72 h)?
Answer: 98.58 ± 0.84%

Question: With `Cc1cc2c(cc1S(N)(=O)=O)S(=O)(=O)CCC2` [Meticrane] + CCCCNC(=O)OCC#CI [3-iodo-2-propynyl butylcarbamate (IPBC)] as the molecule, how does the growth yield (40 h) read?
Answer: 91.8 ± 6.7%

Question: And the growth yield (72 h)?
Answer: 91.7 ± 3.8%

Question: `Cc1cccc(C)c1OCC(=O)N[C@@H](Cc1ccccc1)[C@@H](O)C[C@H](Cc1ccccc1)NC(=O)[C@H](C(C)C)N1CCCNC1=O` [Lopinavir] + CCCCNC(=O)OCC#CI [3-iodo-2-propynyl butylcarbamate (IPBC)] was tested. Which growth yield (40 h) did it give?
Answer: 108 ± 5.4%

Question: What about the growth yield (72 h) of the same molecule?
Answer: 111 ± 5.1%

Question: With `CC(C)(C(=O)c1cccnc1)c1cccnc1` [Metyrapone] + CCCCNC(=O)OCC#CI [3-iodo-2-propynyl butylcarbamate (IPBC)] as the molecule, how does the growth yield (40 h) read?
Answer: 87.5 ± 1.4%

Question: And the growth yield (72 h)?
Answer: 87.68 ± 0.84%

Question: What does the source list for `O=C1Nc2ccc(Cl)cc2[C@@](C#CC2CC2)(C(F)(F)F)O1` [Efavirenz] + CCCCNC(=O)OCC#CI [3-iodo-2-propynyl butylcarbamate (IPBC)]?
Answer: growth yield (40 h): 39.4 ± 2.9%; growth yield (72 h): 73.1 ± 8.1%

Question: For `COc1ccc(C(=O)N2CCCC2=O)cc1` [Aniracetam] + CCCCNC(=O)OCC#CI [3-iodo-2-propynyl butylcarbamate (IPBC)], which growth yield (40 h) is on record?
Answer: 83.7 ± 4.3%

Question: What about the growth yield (72 h) of the same molecule?
Answer: 87.3 ± 3.1%

Question: How did the growth yield (40 h) turn out when `O=C(NCC(O)CO)c1c(I)c(C(=O)NCC(O)CO)c(I)c(N(CCO)C(=O)CO)c1I` (centres undefined) [Ioversol] + CCCCNC(=O)OCC#CI [3-iodo-2-propynyl butylcarbamate (IPBC)] was run?
Answer: 103 ± 18%

Question: And the growth yield (72 h)?
Answer: 98 ± 13%

Question: What does the source list for `CN(C)/N=N/c1[nH]cnc1C(N)=O` [Dacarbazine] + CCCCNC(=O)OCC#CI [3-iodo-2-propynyl butylcarbamate (IPBC)]?
Answer: growth yield (40 h): 86.25 ± 0.48%; growth yield (72 h): 93.03 ± 0.52%

Reference: the supplement of paper PMC8007513
